# Shiga inhibitor: Shiga toxin inhibition | Vero cells, Shiga toxin protein synthesis inhibition reporter | hit rate 9.2% among 290,000 | inhibition, % at 38.7 µM; in the data active = inhibition mostly above about 28%, no sharp cut-off; inactive = mostly below about 43%; also: 0% is about no effect
# NS1 function inh: inhibitors of influenza NS1 protein function. Potency, µM (titrated, usually from 46.1 µM), for inactives: top-dose activity, positive = more growth. hit rate 0.4% among 270,000; calls by dose curve; also: potency is read from the fitted curve at half-maximal effect; actives are rising curves; nearly all actives have a fitted effect of over 50% in size
#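 S. cerevisiae expressing influenza A NS1, grown in glucose, washed, then diluted 1:100 into pH 6.0 -URA galactose medium with 23 nl compound. Growth recovery read as OD600; NS1-free strain serves as control.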
# Pf growth 96h: P. falciparum growth inhibition at 96 hours | P. falciparum luciferase reporter growth, 96 h | AID 504834 | hit rate 6.9% among 320,000 | Potency, µM (doses to about 28.7 µM), for the others: top-dose activity change, negative = inhibition, usual class: inhibitors; also: potency is read from the fitted curve at half-maximal effect; % is scaled to controls: 0 for no effect and ±100 for the full control effect
#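 P. falciparum expressing integrated firefly luciferase, in erythrocytes at 2% hematocrit, 0.05% parasitemia, incubated with compounds 96 h at 37 C, 5% CO2. Growth inhibition read as loss of luminescence; two-generation exposure targets delayed-death apicoplast inhibitors.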
# Cycloheximide cs: counter-screen hit for Shiga toxin inhibitors, cycloheximide | cell reporter, cycloheximide protein synthesis inhibition counterscreen | max response, % | hit rate 12% among 300,000 | AID 2314; in the data active = max response mostly above about 13%, no sharp cut-off; inactive = mostly below about 14%; also: read at 38.3 µM for the half of the compounds with a filed dose; 0% is about no effect
# Pf growth 48h: inhibits P. falciparum growth in the first generation, 48 h; P. falciparum luciferase growth in erythrocytes, 48 h; Potency, µM (highest dose often 28.7 µM), inactives show at the top dose activity change, negative = inhibition, usual class: inhibitors; hit rate 5.9% among 310,000; AID 504832; also: potency is read from the fitted curve at half-maximal effect; % is scaled to controls: 0 for no effect and ±100 for the full control effect
#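 Compounds are pin-transferred into medium, infected erythrocytes (2% hematocrit, 0.1% parasitemia final) are added, and plates sit one parasite generation at 37 C in 5% CO2. Detection reagent is then added and luminescence measured.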
# * hit, by the source's call; i = inactive; ? = inconclusive; . = no result given; [ ] = remark or other dose. Compounds with a hit are over-represented: about 21% of the library has one in this group of screens. Unless noted, calls follow the shape of the dose curve; as a rule, active = well fitted inhibition curve with a large enough effect; inconclusive = small, poorly fitted or top-dose-only effect, or another doubt; inactive = no such curve, though single readings can be large or run the other way.
SMILES,Shiga inhibitor,NS1 function inh,Pf growth 96h,Cycloheximide cs,Pf growth 48h
COCCn1cnnc1SCC(=O)Nc1ccccc1C(=O)Nc1ccc2c(c1)OCO2,-2.5,5.2%,2.6%,13.1,13.9%
Cc1nnc(SCC(=O)NNC(=O)COc2ccc(Cl)cc2)n1C,15.5,-1.6%,-28.8%,-4.4,11.9%
Cc1ccc2oc(=O)c3cc(C(=O)NCCN4CCc5ccccc5C4)sc3c2c1,1.3,14.9%,?,-0.7,4.65µM*
CC1=C[C@@H]2c3cccc4[nH]cc(c34)C[C@H]2N(C)C1,-8.3,3.4%,?,-0.8,.
COc1ccc(S(=O)(=O)N2CCN(C(=O)c3cc(-c4ccccc4OC)n[nH]3)CC2)cc1,7.2,19.0%,-1.6%,-2.3,1.31µM*
NC(=O)c1ccccc1NC(=O)NC1CCCCC1,10.5,-1.2%,10.6%,-5.7,-4.3%
CCOC(=O)c1c(C)[nH]c(C(=O)COC(=O)c2ccc(O)cc2)c1C,54.1*,-0.2%,?,22.4*,?
CCSc1ncc(Cl)c(C(=O)Nc2ccc(S(=O)(=O)Nc3ncccn3)cc2)n1,-1.9,2.9%,?,-2.3,-15.0%
COc1ccccc1CC(=O)N1CCC(CCC(=O)NC2CC2)CC1,6.8,1.0%,226.3%,-2.1,?
Cc1c(C)c2ccc(O[C@@H]3O[C@H](CO)[C@H](O)[C@H](O)[C@H]3O)cc2oc1=O,-14.4,5.2%,28.4%,8.2,19.4%
Cc1ccc2c(CN3CCN(Cc4ccccc4)CC3)cc(=O)oc2c1C,4.4,4.1%,?,-3.8,0.0%
CCn1nc(C)c(CNC(=O)Nc2ccc3c(c2)OCO3)c1C,91.3,.,?,45.3*,148.8%
COC(=O)[C@@]1(Cc2ccc(OC)cc2)[C@H]2c3cc(C(=O)N(C)C)n(C[C@H](O)CO)c3C[C@H]2CN1C(=O)c1ccccc1,-1.7,-21.7%,8.28µM*,-3.2,?
Cc1ccc(C(=O)Nc2ccc(N3CCN(C)CC3)cc2)c(Cl)c1,62.4*,8.3%,10.4µM*,42.2*,109.5%
CCC(C)NC(=O)CCn1c(-c2ccccc2)cc(C(C)=O)c1C (centres undefined),-2.4,-8.7%,?,-4.9,7.4%
O=C(Oc1cccc(NC(=O)c2ccccc2Cl)c1)c1ccc([N+](=O)[O-])cc1,31.7,-51.6%,?,21.8,66.3%
CCN(CC)S(=O)(=O)c1cccc(NC(=O)c2cc(-c3cccs3)nn2-c2ccccc2)c1,-3.1,?,11.7µM*,2.7,-18.9%
O=C(O)c1ccc2c(c1)C(=O)N([C@H](Cc1ccccc1)C(=O)O)C2=O,-1.7,.,13.1%,0.4,5.6%
COc1ccccc1NC(=O)c1[nH]c(C)c(C(C)=O)c1C,18.0,-12.5%,12.0%,-2.3,.
Cc1ccccc1CN(C)C(C)C(=O)NCc1ccccc1 (centres undefined),-2.4,-2.0%,9.9%,-7.0,20.0%[0.00184 µM]
CC(=O)N(C)c1ccc(NC(=O)Nc2ccccc2C)cc1,81.5*,.,22.2%,39.1*,268.4%
Fc1ccccc1C1CCN(Cc2nc(CC3CC3)no2)C1 (centres undefined),75.1*,-4.8%,?,27.6*,41.8%
COc1ccc(C2=NC(c3ccc(Cl)cc3)C(c3ccc(Cl)cc3)N2C(=O)N2CCNC(=O)C2)c(OC(C)C)c1 (centres undefined),-3.7,.,.,-2.0,.
Cc1cc2ncc(-c3cccs3)nc2cc1C,101.5*,-6.9%,493.7%,51.4*,141.6%
COc1ccccc1-c1cc(C(=O)NC(C)c2ccccc2)no1 (centres undefined),-17.8,-42.4%,?,7.3,?
SMILES,Shiga inhibitor,NS1 function inh,Pf growth 96h,Cycloheximide cs,Pf growth 48h
CCCc1ccc(S(=O)(=O)NCC2CCCN2CC)cc1 (centres undefined),-12.8,-0.1%,28.3%,0.8,10.3%[0.00184 µM]
Cc1sc(NC(=O)CSc2nnc(-c3ccc(F)cc3)o2)c(C#N)c1C,15.9,4.9%,9.28µM*,5.6,-13.2%
CN(C)c1ccc(Nc2nc(-c3cccnc3)cs2)cc1,59.0*,1.5%,.,51.6*,.
CCC(CC)=NNC(=O)c1ccccc1OCc1ccc(F)cc1,-2.9,18.2%,?,5.7,11.1%
CCS(=O)(=O)N1Cc2ccccc2CC1C(=O)Nc1cccc(C)c1 (centres undefined),120.1*,.,44.7%,37.3*,53.1%
N#Cc1ccccc1CSc1nc2ccsc2c(=O)n1Cc1ccccn1,-3.4,0.4%,?,17.6*,24.7%
CC1CC(C)CN(CCCNC(=O)CN2C(=O)c3cccnc3Oc3ccc(Cl)cc32)C1 (centres undefined),-14.8,0.3%,?,-2.7,10.4µM*

# High-throughput results: PubChem BioAssay, National Center for Advancing Translational Sciences (NCATS)
